The source made the active and inactive calls. Calls come from the whole dose curve; as a rule, active = well fitted cell-killing curve with a large enough effect; inconclusive = small, poorly fitted or top-dose-only effect; inactive = flat fitted curve, though single readings scatter.
experiment: Cell Viability - LYMP1-002 - Assay at 24 hr (AID 993); settings: LYMP1-002 lymphoblastoid cells viability; series mostly up to 92.2 µM; activity change, negative = cytotoxicity: at the top concentration
Text: NIH Chemical Genomics Center [NCGC]
NIH Molecular Libraries Screening Centers Network [MLSCN]
National Institutes of Environmental Health Sciences [NIEHS]
National Toxicology Program [NTP]
We have developed a 1536-well cell-based assay for quantitative high throughput screening (qHTS) against a number of cell lines to determine in vitro cytotoxicity of small molecules. This particular assay uses a human lymphoblastoid cell line (LYMP1-002) purchased from Coriell Institute for Medical Research.
NCGC Assay Protocol Summary:
The CellTiter-Glo luminescent cell viability assay (Promega) is a homogeneous method to measure the number of viable cells in culture. The end point readout of this assay is based on quantitation of intracellular ATP, an indicator of metabolic activity, using the luciferase reaction. Luciferase catalyzes the oxidation of beetle Luciferin to oxyluciferin and light in the presence of ATP. The luminescent signal is proportional to amount of ATP present.
Using the CellTiter-Glo luminescent cell viability assay, the amount of cellular ATP was measured in the lymphoblastoid cell line with complete culture medium following compound treatment for 24 hours. The assay was performed in opaque white Kalypsys 1536-well plates. In the screen, tetraoctylammonium bromide was used as positive control. Library compounds were measured for their ability to cause acute toxicity in the cell line, as reflected by a decrease in intracellular ATP levels, in a concentration-dependent manner. […] AC50 values were determined from concentration-response data modeled with the standard Hill equation.
qHTS protocol for CellTiter Glo lymphoblastoid cellular assay
[Step] [Parameter] [Value] [Description]
1. Reagent; 5 uL; 2500 lymphoblastoid cells/well
2. Time; 5 hr; 37 C incubation
4. Controls; 23 nL; Tetraoctylammonium bromide 6.4pM to 92 uM
5. Time; 24 hr; 37 C incubation
6. Reagent; 5 uL; CellTiter Glo reagent
7. Time; 30 min; Room Temperature
8. Detection; Luminescence; Viewlux plate reader
Keywords: cell viability, cytotoxicity, lymphoblastoid cell line, luminescence, NTPHTS, NTPHTS_NCGC, NIEHS, DSSTox, MLSMR, MLSCN, NIH Roadmap, qHTS, NCGC
% is set by controls: 0 for no effect and ±100 for the full control effect.

Structure (SMILES) | activity change, negative = cytotoxicity
CCCCC(CC)COC(=O)c1ccc(C(=O)OCC(CC)CCCC)c(C(=O)OCC(CC)CCCC)c1 (stereo not given) | 5.75% (inactive)
Clc1ccc(C(Cl)(Cl)Cl)cc1Cl | -1.57% (inactive)
CCC[N+](=O)[O-] | 4.71% (inactive)
CCSC(=O)N1CCCCCC1 | -0.462% (inactive)
Nc1ncc([N+](=O)[O-])s1 | 3.02% (inactive)
Cc1ccc2c(c1N)C(=O)c1ccccc1C2=O | -20.3% (inactive)
C/C=C/C=O | 7.12% (inactive)
O=P(OCCCl)(OCCCl)OCCCl | 0.221% (inactive)
BrC(Br)Br | -10.3% (inactive)
Nc1cccc2ccccc12 | -7.04% (inactive)
CCCCOC(C)=O | -5.5% (inactive)
O=[N+]([O-])c1ccc2c3c(cccc13)CC2 | -7.39% (inactive)
Brc1cccc(-c2ccccc2)c1 | 3.3% (inactive)
CCNCC | 4.05% (inactive)
O=[N+]([O-])c1cccc(CCl)c1 | -10.8% (inactive)
O=[N+]([O-])c1cc(Cl)c(Cl)c(Cl)c1 | 4.34% (inactive)
C=CCCl | -3.51% (inactive)
C=CC(=O)OCCO | -1.7% (inactive)
O=[N+]([O-])c1cccc2c([N+](=O)[O-])cccc12 | 0.0863% (inactive)
Cc1cc(-c2ccc(N)c(C)c2)ccc1N | -12.1% (inactive)

Structure (SMILES) | activity change, negative = cytotoxicity
Oc1cc(Cl)ccc1Cl | 0.563% (inactive)
O=C(O)c1cccc(Cl)c1 | -0.399% (inactive)
N#CC(Br)Br | 1.16% (inactive)
CC(C)[C@]12CC(=O)[C@H](C)[C@H]1C2 | 5.53% (inactive)
ClCC(Br)CBr (stereo not given) | -0.543% (inactive)
COC(=O)Nc1cccc(OC(=O)Nc2cccc(C)c2)c1 | 0.465% (inactive)
CCCCOCC1CO1 (stereo not given) | 4.57% (inactive)
Oc1cccc(Cl)c1 | 7.57% (inactive)
c1ccc(Nc2ccc(Nc3ccccc3)cc2)cc1 | -1.4% (inactive)
O=[N+]([O-])c1cc(Cl)c(Cl)cc1Cl | -0.965% (inactive)
ClC(Cl)C(Cl)Cl | 4.21% (inactive)
Nc1c(Cl)cc([N+](=O)[O-])cc1Cl | -2.02% (inactive)
O=[N+]([O-])c1ccc(Cl)c(Cl)c1Cl | 1.28% (inactive)
CCCC[N+](=O)[O-] | 7.68% (inactive)
CN(C)c1ccc(N(C)C)cc1 | -12.5% (inactive)
CC(C)(C)C(O)(CCc1ccc(Cl)cc1)Cn1cncn1 (stereo not given) | 0.519% (inactive)
c1ccc(P(c2ccccc2)c2ccccc2)cc1 | -2.25% (inactive)
CCOC(=O)CC(SP(=O)(OC)OC)C(=O)OCC (stereo not given) | 5.01% (inactive)
O=S(=O)(O)F | 1.28% (inactive)
O=Cc1ccc2c(c1)OCO2 | 1.6% (inactive)

Reference: PubChem BioAssay (NCATS)
